Results taken from PubChem BioAssay (NCATS).
Results filed as inconclusive are left out. Active and inactive are the calls of the source. Unless noted, calls follow the shape of the dose curve; as a rule, active = well fitted curve in the direction sought with a large enough effect; inconclusive = small, poorly fitted or top-dose-only effect, or another doubt; inactive = no such curve, though single readings can be large; an effect the other way counts as inactive or inconclusive.

How the values were obtained:
[1] = P-glycoprotein substrates identified in KB-3-1 adenocarcinoma cell line, qHTS therapeutic library screen (AID 1346986); settings: KB-3-1 parental cells viability, CellTiter-Glo, 72 h; series mostly up to 44.5 µM; also: nearly all actives have a fitted effect of over 60% in size;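 also: potency is read from the fitted curve at half-maximal effect; potency is for cytotoxicity meaning loss of cell viability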
Outline: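 Viability read by CellTiter-Glo after 72 h compound exposure in dose-response of KB-3-1 and KB-8-5-11 (P-gp-high) cells. Hits needed AC50 < 10 uM, >50% maximum response and curve class -1.1 to -2.4. Cherry-picks retested ± tariquidar, including pcDNA/MDR-19 HEK-293 pair.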

[2] = qHTS to identify inhibitors of the type 1 interferon - major histocompatibility complex class I in skeletal muscle: primary screen against the NCATS Mechanism Interrogation Plate v5.0 (MIPE) Libary (AID 1347411); settings: iHSKM cells + IFN-b, HiBiT-tagged MHC-I luminescence, 24 h; series mostly up to 45.8 µM; also: nearly all actives have a fitted effect of over 65% in size; also: potency is read from the fitted curve at half-maximal effect;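 as to activity change, negative = inhibition: plate controls were vehicle for no effect and reference inhibitor for full effect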
Outline: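 Luminescence from CRISPR HiBit-tagged endogenous HLA-B in human myoblasts reported MHC class I level after 24 h of IFN-beta (4 ng/ml) plus compound. Compounds ran as 11-point 1:3 series, top 46 uM final.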

[3] = qHTS assay to identify inhibitors of the type 1 interferon - major histocompatibility complex class I in skeletal muscle: Counter screen cell viability and HiBit confirmation (AID 1347412); settings: iHSKM muscle cells + IFN-b, HiBiT or CellTiter-Glo, 24 h; for Potency: HiBiT; also: potency is read from the fitted curve at half-maximal effect; as to activity change, negative = inhibition: % is scaled to controls: 0 for no effect and ±100 for the full control effect; as to all read-outs here: nearly all actives have a fitted effect of over 60% in size
Outline: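 Myoblasts (C25cl48, HLA-B HiBiT) seeded in medium without dexamethasone, IFN-b 4 ng/ml added except unstimulated columns; 1 hr later compounds pinned (12-pt 1:3, top 46 uM final). Incubated 24 hrs, lysed 10 min, luminescence measured.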

astro = experiment: Drug repurposing screens with cells derived from glioblastoma tumor samples (AID 1345199); settings: viability, ATP luminescence, 48 h; series mostly up to 45.9 µM; also: nearly all actives have a fitted effect of over 40% in size; also: potency is read from the fitted curve at half-maximal effect; as to activity, negative = cell killing: % is scaled to controls: 0 for no effect and ±100 for the full control effect
Outline: (§1)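 Primary testing used CD133+ neurospheres from four GBM patients, seven concentrations, 48 h exposure and ATP-based viability; confirmation added three slower-growing patient lines.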

[4] = tested on: Zika virus NS2B-NS3 protease; experiment: Primary screen GU AMC qHTS for Zika virus inhibitors (AID 1347154); settings: Zika NS2B-NS3 unlinked protease, AMC fluorogenic substrate; series mostly up to 54.1 µM;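 also: 0% = no-inhibitor control and -100% = no-enzyme control; nearly all actives have a fitted effect of over 70% in size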
Outline: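 Fluorogenic AMC-substrate cleavage by noncovalent NS2B-NS3 protease complex (25 nM, pH 8.0 Tris buffer with Tween 20) followed for 15 minutes at room temperature (~20% conversion). Percent inhibition from ex340/em450 signal change, fitted by 4-parameter Hill equation.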

[5] = Primary qHTS for small molecule stabilizers of the endoplasmic reticulum resident proteome: Secreted ER Calcium Modulated Protein (SERCaMP) assay (AID 1508630); settings: SH-SY5Y GLuc-SERCaMP (Gaussia luciferase released on ER calcium loss) secretion, thapsigargin, luminescence; series mostly up to 38.4 µM; also: % is scaled to controls: 0 for no effect and ±100 for the full control effect
Outline: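 The SH-SY5Y reporter protocol was run at 3 concentrations up to 38.3 uM (primary) or 11 concentrations (follow-up): 16 h compound, 100 nM thapsigargin for 4 h, then extracellular luciferase luminescence.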

[6] = qHTS Assay for Identifying Gametocytocidal Compounds (AID 743244);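 also: % is scaled to controls: 0 for no effect and ±100 for the full control effect; actives lower the fluorescent signal which means gametocytes are killed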; settings: P. falciparum 3D7 stage III-V gametocytes, alamarBlue, 72 h; max response: stronger effect = lower value
Outline: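 Using 20,000 stage III–V 3D7 gametocytes per well, compounds were incubated 72 h under 37 °C/5% CO2. Viability was then assessed by 24 h alamarBlue reduction, measured fluorometrically at 525/598 nm.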

[7] = Drug repurposing screens with cells derived from glioblastoma tumor samples (AID 1345199); settings: GBM patient neurospheres viability, ATP luminescence, 48 h; also: nearly all actives have a fitted effect of over 40% in size; also: potency is read from the fitted curve at half-maximal effect; as to activity, negative = cell killing: % is scaled to controls: 0 for no effect and ±100 for the full control effect
Outline: as §1

[8] = biological target: Catechol O-methyltransferase (Homo sapiens) (UniProt P21964); experiment: Confirmatory Screen for Target Class Profiling of Small Molecule Inhibitors of Methyltransferases (AID 1745852; calls by dose curve; also: potency is read from the fitted curve at half-maximal effect); settings: MTase-Glo luminescence, SAH detection, recombinant enzyme; measured here: COMT max response; stronger effect = lower value
Sequence of Catechol O-methyltransferase (Homo sapiens) (P21964 whole entry, looked up): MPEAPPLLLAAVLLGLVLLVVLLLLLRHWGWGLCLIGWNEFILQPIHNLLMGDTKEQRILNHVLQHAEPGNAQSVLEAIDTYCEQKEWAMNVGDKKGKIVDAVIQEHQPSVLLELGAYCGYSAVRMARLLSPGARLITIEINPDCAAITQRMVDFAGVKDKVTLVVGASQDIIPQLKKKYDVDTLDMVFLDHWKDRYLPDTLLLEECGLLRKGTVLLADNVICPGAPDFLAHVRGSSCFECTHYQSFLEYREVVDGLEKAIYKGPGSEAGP

[9] = biological target: Guanidinoacetate N-methyltransferase (Homo sapiens) (UniProt Q14353); experiment: as above; settings: MTase-Glo luminescence, SAH detection, recombinant enzyme; activity change, negative = inhibition: at 57.3 µM (top of the series) unless noted; series mostly up to 57.3 µM
[10] = biological target: Nicotinamide N-methyltransferase (Homo sapiens) (UniProt P40261); experiment: as above; settings: MTase-Glo luminescence, SAH detection, recombinant enzyme; measured here: NNMT max response; stronger effect = lower value
Sequence of Nicotinamide N-methyltransferase (Homo sapiens) (P40261 whole entry, looked up): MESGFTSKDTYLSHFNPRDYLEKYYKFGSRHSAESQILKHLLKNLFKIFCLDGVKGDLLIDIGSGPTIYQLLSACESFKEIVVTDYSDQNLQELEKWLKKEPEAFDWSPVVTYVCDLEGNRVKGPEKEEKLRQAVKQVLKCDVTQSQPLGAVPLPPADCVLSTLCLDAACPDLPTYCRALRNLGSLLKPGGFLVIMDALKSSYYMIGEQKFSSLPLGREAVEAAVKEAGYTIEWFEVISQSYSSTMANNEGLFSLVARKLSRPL

[11] = biological target: Phenylethanolamine N-methyltransferase (Homo sapiens) (UniProt P11086); experiment: as above; settings: MTase-Glo luminescence, SAH detection, recombinant enzyme; measured here: PNMT max response; stronger effect = lower value
Sequence of Phenylethanolamine N-methyltransferase (Homo sapiens) (P11086 whole entry, looked up): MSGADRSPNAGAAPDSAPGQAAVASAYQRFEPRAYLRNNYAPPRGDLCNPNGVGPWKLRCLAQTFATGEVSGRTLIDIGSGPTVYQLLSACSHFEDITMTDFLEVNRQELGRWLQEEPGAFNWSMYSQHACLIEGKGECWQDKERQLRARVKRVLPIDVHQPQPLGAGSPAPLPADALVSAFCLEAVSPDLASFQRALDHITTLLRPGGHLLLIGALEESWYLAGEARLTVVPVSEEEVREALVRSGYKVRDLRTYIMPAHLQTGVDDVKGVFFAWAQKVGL

In the case of `CN(C)Cc1cccc(N=C(c2ccccc2)c2c(O)[nH]c3cc(C(N)=O)ccc23)c1`, the Potency [1] is reported as “inactive” and the Potency [2] is reported as “inactive”.

With `O=C1NC(=O)/C(=C/c2ccc3nccc(-c4ccncc4)c3c2)S1` the Potency [1] was 1.64 µM (active), the Potency [2] was 0.829 µM (active) and the Potency [3] was 4.97 µM (active).

With `COC(=O)[C@]12CCC(C)(C)C[C@@H]1[C@@H]1C(=O)C=C3[C@]4(C)C=C(C#N)C(=O)C(C)(C)[C@@H]4CC[C@@]3(C)[C@]1(C)CC2` the Potency [1] was 1.46 µM (active).

With `CCN(CC)C(=O)c1cc(S(=O)(=O)Cc2ccccc2)c(N2CCC(c3ccccc3)CC2)cc1N(CC)CCN(C)C` the Potency (astro) was 12.6 µM (active).

With `C=CC(=O)Nc1cccc(C)c1Nc1ncc2cc(-c3c(Cl)c(OC)cc(OC)c3Cl)ccc2n1` the Potency [1] was 14.6 µM (active), the Potency [2] was 11.7 µM (active) and the Potency [3] was 15.7 µM (active). The activity change, negative = inhibition ([3]; Viability, at 45.9 µM (top of the series)) was 1.08% (inactive).

For `COc1cc(/C=C(\C#N)C(N)=O)cc(CSc2nc3ccccc3s2)c1O`, the Potency [1] was “inactive”, the Potency [4] was “inactive” and the Potency [5] was “inactive”.

In the case of `C=C1C(=O)O[C@H]2[C@H]1CC/C(C)=C\CC[C@@]1(C)O[C@@H]21`, the Potency (astro) is reported as 20 µM (active).

For `Cn1cc(C2=C(c3cn(CCCSC(=N)N)c4ccccc34)C(=O)NC2=O)c2ccccc21`, the Potency [1] was 5.17 µM (active), the Potency [4] was “inactive” and the Potency [5] was “inactive”.

With `C#C[C@]1(OC(C)=O)CC[C@H]2[C@@H]3CCC4=CC(=O)CC[C@@H]4[C@H]3CC[C@@]21C` the max response [6] was -3.45% (inactive), the activity, negative = cell killing ([7]; at 45.9 µM (top of the series), tumour line B) was -16% (inactive) and the activity, negative = cell killing ([7]; at 46.1 µM (top of the series), tumour line C) was -23.2% (inactive). The Potency ([7]; tumour line A) was 35.5 µM (active).

In the case of `Nc1ncnc2c1c(I)cn2C1OC(CO)C(O)C1O` (configuration not stated), the Potency [1] is reported as 3.26 µM (active), the Potency [4] is reported as “inactive” and the Potency [5] is reported as “inactive”. The activity [8] was -96.2%, the Potency [9] was 12.1 µM (active) and the activity [10] was -88.4%. The activity [11] was -97.6%.

With `C[C@H]1COCCN1c1cc(C2(S(=O)(=O)C3CC3)CC2)nc(-c2ccc(NC(=S)NCCO)cc2)n1` the Potency [1] was 0.103 µM (active) and the Potency [2] was 0.208 µM (active).

For `CCOc1ccc(/C=C2\SC(=O)N(CCN)C2=O)cc1`, the Potency [1] was “inactive”.

For `Cc1nc(CN(C)c2ncnc3ccc(-c4ccc5c(c4)OCO5)cc23)cs1`, the Potency [1] was 16.4 µM (active), the activity [8] was -89.6% and the Potency [9] was 19.2 µM (active). For the same compound, the activity [10] was -80.4% and the activity [11] was -90.3%.
